This is a sample that favours compounds with a hit; in the whole collection about 1.8% have one here.
PP5 inh: PP5 (human) phosphatase inhibition; inhibition, % at 6.7 µM; hit rate 0.18% among 320,000; purified PP5c, OMFP substrate fluorescence;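 active = inhibition above the campaign's mean inhibition across all tested compounds plus 3 SD, cut at about 9.5% in these data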;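 also: 0% = DMSO only and 100% = 100 µM cantharidin control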
LYPLA2 inh: blocks human lysophospholipase 2, a PME1 counter-screen. inhibition, % at 5.9 µM. recombinant LYPLA2, FP-Rh probe fluorescence polarization. hit rate 0.38% among 320,000. AID 2177;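 active = inhibition above the screen-wide mean plus 3 SD, limit set per campaign, cut at about 26% in these data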;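 also: 0% = LYPLA2 with DMSO and 100% = wells lacking LYPLA2 enzyme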
Target sequence (O95372 whole entry, looked up): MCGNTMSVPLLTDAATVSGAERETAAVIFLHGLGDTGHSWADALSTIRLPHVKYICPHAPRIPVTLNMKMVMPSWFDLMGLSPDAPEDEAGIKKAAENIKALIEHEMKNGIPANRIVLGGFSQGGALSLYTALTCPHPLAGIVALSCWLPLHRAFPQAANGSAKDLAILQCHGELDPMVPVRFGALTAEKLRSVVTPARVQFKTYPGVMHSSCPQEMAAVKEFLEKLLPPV
LYPLA1 counter: counter-screen for PME1 inhibitors: inhibitors of human LYPLA1 | O75608 | recombinant LYPLA1, FP-Rh probe fluorescence polarization | inhibition, % at 5.9 µM | hit rate 0.16% among 320,000;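 active = inhibition above the mean of all tested compounds plus 3 SD, set per campaign, cut at about 14% in these data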;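 also: inhibitors block serine hydrolase probe labeling of LYPLA1 so polarization falls; 0% = enzyme with DMSO and 100% = wells lacking LYPLA1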
Fam108B counter: blocks mouse Fam108B hydrolase in RBBP9 counter-screen; hit rate 0.33% among 300,000; recombinant Fam108B, FP-Rh probe fluorescence polarization; inhibition, % at 9.51 µM;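 active = inhibition above the screen mean inhibition plus 3 SD, computed separately per campaign, cut at about 18% in these data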;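 also: inhibitors lower polarization as less probe binds the enzyme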
PME-1 inh: PME-1 (human) inhibition. Q9Y570. hit rate 0.53% among 320,000. inhibition, % at 5.9 µM. AID 2130. recombinant PME-1, FP-Rh probe fluorescence polarization;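 active = inhibition above the campaign mean of all compounds plus 3 SD, cut at about 26% in these data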;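 also: competitive labeling of PME-1 active site by serine hydrolase directed probe; 0% = PME-1 with DMSO and 100% = wells lacking PME-1 enzyme; inhibitors block probe labeling so polarization falls and inhibition rises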
Target sequence (Q9Y570 whole entry, looked up): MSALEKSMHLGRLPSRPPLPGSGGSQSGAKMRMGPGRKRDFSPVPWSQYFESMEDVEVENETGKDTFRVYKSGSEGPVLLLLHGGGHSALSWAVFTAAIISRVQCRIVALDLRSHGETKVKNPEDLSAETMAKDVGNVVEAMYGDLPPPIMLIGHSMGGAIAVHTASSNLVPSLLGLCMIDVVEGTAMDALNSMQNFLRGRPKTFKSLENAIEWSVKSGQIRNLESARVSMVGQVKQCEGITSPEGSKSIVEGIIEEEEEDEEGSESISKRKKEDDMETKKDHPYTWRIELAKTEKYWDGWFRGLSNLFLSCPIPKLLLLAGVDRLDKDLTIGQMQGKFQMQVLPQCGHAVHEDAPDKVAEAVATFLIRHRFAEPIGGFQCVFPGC
PP1 inh: blocks human PP1-alpha phosphatase, a PP5 counter-screen; P62136; purified PP1alpha, OMFP fluorescence; inhibition, % at 6.7 µM; hit rate 0.9% among 320,000;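 active = inhibition above the mean inhibition of all tested compounds plus 3 SD, computed separately for each screening campaign, cut at about 15% in these data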
PP1 inh confirm: human PP1 phosphatase inhibition, confirmation; shares compounds with PP1 inh; purified PP1alpha, OMFP substrate fluorescence; inhibition, % at 6.7 µM; hit rate 52% among 1,900; AID 2358;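 active = mean PP1 inhibition above a set limit taken from the earlier primary screen, cut at about 15% in these data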
PP5 inh counter: counter-screen for PP1 inhibitors: human PP5 phosphatase inhibition; AID 2360; inhibition, % at 6.7 µM; hit rate 4% among 1,900; purified PP5c, OMFP fluorescence; shares compounds with PP1 inh;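 active = mean PP5 inhibition over triplicate wells above about 9.5% taken from the earlier PP1 screen, limit read from the data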
Starred values were filed as active, the others as inactive; nt = not tested or not shown.

SMILES	PP5 inh	LYPLA2 inh	LYPLA1 counter	Fam108B counter	PME-1 inh	PP1 inh	PP1 inh confirm	PP5 inh counter
COc1cccc(N2CCN(C(=O)CNC(=O)c3sc4ccccc4c3Cl)CC2)c1	1	1	0	-2	9	8	nt	nt
CCOc1ccc(S(=O)(=O)NCCC(=O)N2CC(C)CC(C)C2)cc1 (stereo unspecified)	-1	1	-2	1	0	79*	-6	-5
C#CCOCCOCCOCCNc1nc(N2CCN(C(=O)CCCCCCCCCCNC(=O)Cn3cc(CCCCCN)nn3)CC2)nc(N2CCN(C(=O)CCCCCCCCCCNC(=O)[C@@H](CCSC)n3cc(CCO)nn3)CC2)n1	1	-4	-6	-2	-5	36*	41*	0
COC(=O)c1cc(NC(=O)Cn2c(=O)oc3ccccc32)cc(C(=O)OC)c1	0	-15	-10	-3	-3	-1	nt	nt
CCOc1ccccc1C(=O)OCC(=O)NCCNC(=O)COC(=O)c1ccccc1OCC	4	1	0	5	7	-2	nt	nt
Cc1sc(NC(=O)c2oc3ccccc3c2C)c(C#N)c1C	-2	2	3	1	-3	-2	nt	nt
Cc1ccc(C)n1-c1ccc(-n2cnnn2)cc1	1	1	-1	-1	-4	25*	15*	-1
Cc1nc([N+](=O)[O-])cn1CC(=O)c1ccccc1	1	0	-3	-3	-3	-6	nt	nt
NC(=O)[C@H]1CC2(CC(c3cccc(NC(=O)CC(c4ccccc4)c4ccccc4)c3)=NO2)CN1C(=O)CC(c1ccccc1)c1ccccc1 (stereo partly specified)	5	-77	-32	-44	-51	22*	29*	12*
CCCCN(CCCC)S(=O)(=O)c1ccc(C(=O)Nc2nnc(CSC)o2)cc1	0	0	0	2	-3	27*	29*	7
COc1ccc([C@H]2CC(=O)C=C(c3cccc(OC)c3)C2)cc1	3	3	-3	nt	7	1	nt	nt
COc1ccc(C2c3c(-c4ccccc4O)n[nH]c3C(=O)N2Cc2ccco2)cc1OC (stereo unspecified)	3	-9	-8	-2	3	-3	nt	nt
CC(C)(C)OC(=O)N[C@@H](Cc1c[nH]c2ccccc12)c1nnc(SCC(N)=O)o1	6	9	3	-2	1	0	nt	nt
Cc1ccc(C)c(CN2C(=O)C3CCCN3c3ccc(S(=O)(=O)N4CCOCC4)cc32)c1 (stereo unspecified)	3	-21	-13	-25	-19	22*	22*	0
Cc1cccc2c1Sc1ccc(Cl)cc1CC2N1CCNCC1 (stereo unspecified)	3	5	1	2	3	19*	-4	-2
O=C(CN1CCc2cc3c(cc2C1)OCCCO3)Nc1cccc(Br)c1	2	3	-3	-3	7	3	nt	nt
Cc1ccc(-c2nn(-c3ccccc3)cc2/C=C(\C#N)C(=O)NCc2ccccc2)cc1	-1	0	-3	-3	2	-2	nt	nt
Cc1ccc(C)c(Oc2coc3cc(OC(=O)c4cccs4)ccc3c2=O)c1	1	22	-3	-9	-9	6	nt	nt
O=C1N=C(N2CCN(c3cccc4ccccc34)CC2)S/C1=C/c1cccs1	3	8	0	-2	-8	24*	19*	-3
CCCc1[nH]n(-c2nc3ccccc3s2)c(=O)c1C=NCCN1CCOCC1	2	2	-4	-1	5	20*	-1	1
Cc1[nH]n2c(=O)cc(C(C)C)nc2c1-c1ccccc1	0	-7	-6	-2	-1	7	nt	nt
COC(=O)C1CCN(C(=O)COC(=O)CNC(=O)c2ccc(Cl)cc2Cl)CC1	4	0	0	nt	2	0	nt	nt
COc1ccc(OCCCC(=O)Nc2nc(-c3ccccn3)cs2)cc1	6	7	4	4	0	43*	50*	3
O=C(N/N=C/c1ccncc1)c1ccc(COc2cccc3cccnc23)cc1	-1	-5	-4	-6	1	4	nt	nt
CC(NS(=O)(=O)OCC(Cl)(Cl)Cl)c1ccc(C(C)(C)C)cc1 (stereo unspecified)	8	-17	-9	-10	-10	19*	2	3
SMILES	PP5 inh	LYPLA2 inh	LYPLA1 counter	Fam108B counter	PME-1 inh	PP1 inh	PP1 inh confirm	PP5 inh counter
Cc1ccc(C(=O)NCCCN2CCOCC2)cc1Cl	-4	-2	0	-4	-6	18*	-5	-4
C#CCOCCOCCOCCNc1nc(N2CCN(C(=O)CCCCCCCCCCNC(=O)[C@@H](CCC(=O)O)n3cc(CCCCCN)nn3)CC2)nc(N2CCN(C(=O)CCCCCCCCCCNC(=O)[C@H]([C@@H](C)CC)n3cc(CCCCCN)nn3)CC2)n1	1	18	3	-1	-2	13	nt	nt
COc1ccc(C2=NOC(C)(c3nnc(-c4ccccc4)o3)C2)cc1 (stereo unspecified)	2	19	3	1	4	1	nt	nt
CCc1cccc(NC(=O)CSc2nnc(Cc3ccc(OC)cc3)c(=O)[nH]2)c1	3	-8	-6	-3	-5	1	nt	nt
N#Cc1c(-c2ccccc2)c(-c2ccccc2)nn(CC(=O)NNC(=O)Nc2ccc(Cl)c(Cl)c2)c1=O	6	-51	-50	-56	-80	23*	12	3
Cc1cccc(N2CCN(C(=O)c3ccc4c(c3)NC(=O)C(CSCc3cccc(F)c3)N4)CC2)c1C (stereo unspecified)	2	-14	-9	-3	-16	23*	29*	-2
O=C(CSc1ccc(-c2ccncc2)nn1)c1ccccc1	2	0	-2	3	0	21*	-4	-7
CN(Cc1ccccn1)C(=O)C1CCC(=O)N(Cc2cccc(F)c2)C1 (stereo unspecified)	0	0	0	1	5	24*	-2	-3
COc1ccc(S(=O)(=O)c2c(N)n(Cc3ccco3)c3nc4ccccc4nc23)cc1	-2	-8	-6	4	-10	19*	10	0
CC(Oc1ccc(Br)cc1)C(=O)Nc1cc(Cl)ccc1N1CCN(C)CC1 (stereo unspecified)	1	-1	-3	-4	2	2	nt	nt
CCCCN1C(=O)c2ccc(C(=O)OCC(=O)N3CCN(c4ccccc4)CC3)cc2C1=O	0	-2	1	nt	-4	0	nt	nt
COc1cccc(/C=C/C(=O)OCC(=O)c2ccc3c(c2)NC(=O)CO3)c1	1	7	-2	nt	-19	33*	28*	-3
COc1ccc(C2=NN(C(=O)CCCC(=O)O)C(c3cn(-c4ccccc4)nc3-c3ccccc3)C2)cc1 (stereo unspecified)	1	-4	-3	0	-6	29*	18*	-5
CCOC(=O)c1nc(Nc2cc(Cl)ccc2OC)c2ccccc2n1	3	-2	-6	-4	-9	-1	nt	nt
CNC(=S)NNC(=O)c1oc2nc(-c3ccccc3)cc(C)c2c1N	1	7	-2	0	-4	0	nt	nt
Cc1ccc(NC(=O)CN2C(=O)N/C(=C/c3ccccc3OCc3cccc(C(=O)O)c3)C2=O)cc1	2	-7	-5	-6	-13	52*	33*	-6

Compound activity (PubChem)
